This passage reports growth results from PubChem BioAssay (NCI).

The panel holds about 83,000 compounds, 20% with a hit somewhere; the sample as a whole holds those more often.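 Compound tested at a single concentration for 48 hours in 96-well plates; a percent growth value below 10 was scored as active.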 Unmarked numbers belong to inactive results. The source made the active and inactive calls.

The subject of the assay is RPMI-8226 leukemia. Kind of assay: NCI-60 one-dose screen, 48 h (100 = growth as untreated, 0 = no growth, -100 = all killed). The following applies: 10 µM unless noted. As for the experimental part: Growth inhibition of the RPMI-8226 human tumor cell line is measured as a screen for anti-cancer activity. Cells are grown in 96 well plates and exposed to the test compound for 48 hours. Compounds are tested at a single concentration, which is 10^-5 M for most compounds. The reported endpoint is percent growth (GI% or GIPRCNT), where numbers from 0 - 100% represent growth inhibition, and numbers from -100% - 0 represent cell death. For example, a value of 40 represents 60% growth inhibition. A value of 0 means no net growth occurred over the course of the experiment. A value of -40 indicates 40% of cells at the beginning of the experiment died by the end of the experiment. A value of -100 means all cells are dead at the end of the experiment.
NCI-60 Human Tumor Cell Lines Screen was performed using the standard one-dose NCI protocol, which is described in more detail at https://dtp.cancer.gov/discovery_development/nci-60/default.htm.
Compounds with GIPRCNT values below 10 were considered active. Activity score was based on GIPRCNT using the following formula: […]
Score is 0 for GIPRCNT values of 100 or above, 50 for GIPRCNT values of 0, and 100 for GIPRCNT values of -100.
`Cc1ccc(-n2nc3c(c(C#N)c2=O)CC(c2ccccc2Cl)C([N+](=O)[O-])=C3O)cc1` (stereo not given): the growth is 83.2%. Regarding `COC(=O)[C@]12CC[C@@H](C)[C@H](C)[C@@H]1C1=CC[C@@H]3[C@@]4(C)C(C=O)=C[C@@](C)(COC(C)=O)C4=CC[C@@]3(C)[C@]1(C)CC2`, the growth was -9.49% (active).

Take `CN(C)c1ccc(-c2cc(-c3ccc(Nc4nc(Nc5ccc(Cl)cc5)nc(Nc5ccc(Cl)cc5)n4)cc3)no2)cc1`: the growth is -58.6% (active).

As to `COc1cc(C2NC(=O)c3ccccc3N2)ccc1OCCCCCOc1c(OC)cc(C2=NOC(c3cc(OC)c(OC)c(OC)c3)C2)cc1OC` (stereo not given), the growth is -22.2% (active). With `Cc1ccc(C(=O)C2=C(O)C(=O)N(Cc3cccnc3)C2c2ccccc2F)o1` (stereo not given) the figure was 105%; with `C[C@@]1(CCC#N)[C@H]2CC[C@@H]3[C@H]4[C@H](C(=O)/C=C/c5cccnc5)CC[C@]4(C#N)CC[C@@]3(C)[C@]2(C)CC[C@H]1C(=O)/C=C/c1cccnc1`, -2.94% (active).

On to `CCOC(=O)c1c2ncccc2n2c(=O)n(-c3ccccc3C)nnc12`, for which the growth was 158%. In the case of `O=C(CSc1nccc(Nc2ccc(S(=O)(=O)Nc3nccs3)cc2)n1)c1ccc(F)cc1`, the growth is 108%.

Turning to `N/C(=N/N=C/c1ccccc1)N/N=C\c1ccccc1`, the growth was 55.3%.

`N#CCN1C(=O)C2C3=C(CCCC3)SC2N=C1CN1CCCC1` (stereo not given): the growth was 50.2%. As for `CCN(CC)c1ccc(C(=O)c2ccc(N(CC)CC)cc2)cc1`, the growth was 20.8%.

As to `C[C@H](NC(=O)[C@@H]1CSSC[C@@H](NC(=O)c2nc3ccccc3cc2O)C(=O)NCC(=O)N1C)c1ccccc1`, the growth was 22.6%. With `CC1=C([Se]CC(OC(=O)[C@@H](CO)NC(=O)OC(C)(C)C)C(=O)NC(C)(C)C)C(=O)c2ccccc2C1=O` (stereo not given in full) the figure was -33.7% (active). For the molecule `Cc1ccccc1NC(=O)N/C(N)=N/c1nc(-c2cccc([N+](=O)[O-])c2)cs1`, the growth was 34.1%.

For the molecule `Cc1nc2ccccc2n1CC1NC(=O)NC1=O` (stereo not given), the growth was 106%. With `COC(=O)c1c2c(c(C)[n+]([O-])c1C)C(=O)C(NCc1ccc(F)c(Cl)c1)=CC2=O` the figure was 20.6%; with `O=C1/C(=C2/C=Nc3ccccc32)N(O)c2ccccc21`, 38.9%; with `CC1O[C@@H](OC2[C@H](OC(=O)/C=C/c3ccc(O)c(O)c3)C(COC3O[C@H](C)C(O)C(O)[C@@H]3O)O[C@@H](OCCc3ccc(O)c(O)c3)[C@H]2O)[C@@H](O)C(O)[C@H]1O` (stereo not given in full), 104%. With `Cc1c(O)cc(-c2cnc(N/N=C\c3ccc(Cl)cc3)s2)c(O)c1C` the figure was 41.5%; with `O=C(NCCCNc1cc(-c2cn(-c3ccccc3)nc2-c2cccc(O)c2)ccn1)c1cccc(O)c1`, 45.2%.

Regarding `CNc1ccc(NC)c2c1C(=O)c1ccccc1C2=O`, the growth was 90.2%. As for `CC(=O)N1C(=S)NC(=O)C1Cn1c(-c2ccccc2)nc2ccccc21` (stereo not given), the growth is 97.3%. With `CC(=O)n1c(-c2ccc(Cl)cc2)nc2c(c1=O)C(c1ccc(Cl)cc1)c1sc3c(Cl)cccc3c1O2` (stereo not given) the figure was 0.984% (active); with `COc1ccc(Nc2nnc(SCc3ccccc3F)s2)cc1`, 71.6%. With `COc1cc2c(cc1-c1c(C)noc1C)ncc1nc(C3CCCCC3)n(C3CCC(OC(F)F)CC3)c12` (stereo not given) the figure was 4.9% (active).

Take `O=S(=O)(NCCCNc1cc(-c2c(-c3cccc(O)c3)nc3sccn23)ccn1)c1cccc(Cl)c1`: the growth was 5.17% (active).

With `COc1cc(/C=C/C(=O)c2cccc(-n3cc(-c4ccccc4)[nH]c3=O)c2)ccc1O`, the growth was -9.6% (active). With `O=c1[nH]ccc2nc(N3CCC(O)CC3)nc(Nc3ccc(N4CCOCC4)cc3)c12` the figure was 80.9%; with `Cc1c(C(=O)OC(=NC2CCCCC2)NC2CCCCC2)sc2c1c(=O)nc1c(C#N)n[nH]n12`, 137%; with `C[C@]12CC[C@@H]3c4cc(OC(F)F)c(O)cc4CC[C@H]3[C@@H]1CC[C@@H]2OS(N)(=O)=O`, 26.6%. Regarding `O=C(CCCCCCN1CC(=O)N2[C@@H](c3ccccc3Cl)c3[nH]c4ccccc4c3C[C@H]2C1=O)NO`, the growth was 14.8%. Regarding `O=C1OC(c2nc3ccccc3s2)=C/C1=C\c1ccc(O)cc1`, the growth was 114%. With `OC(COc1ccccc1Cl)COc1ccccc1Cl` the figure was 81.5%; with `O=C1/C(=C\c2cccnc2)SC(=S)N1CCc1ccc(O)cc1`, 16.7%; with `COc1ccc(N=C(c2ccccc2)C2C(=O)c3ccccc3C2=O)cc1`, 37.2%. With `Cc1cc(NCc2cc(Nc3ccnc4cc(Cl)ccc34)ccc2F)nc(N2CCCC2)n1` the figure was -24.2% (active). With `CC/C=C1/C(=O)C=C[C@@H]1C/C=C\CCCC(=O)O` the figure was 19.9%.

For `CCCCCc1nc2c(c3c1CCCC3)CCCC2`, the growth was 0.398% (active). As to `CCCCNC(=O)Oc1ccc2c(=O)c3sc4c(=O)c5ccccc5c(=O)c4c3c(=O)c2c1`, the growth was -41.9% (active). With `CN1CCN(CC(=O)Nc2nc(-c3cccc(NS(=O)(=O)c4cccc5c(N(C)C)cccc45)c3)cs2)CC1` the figure was 24.2%.
